According to PubChem BioAssay (NCATS):
Records with an inconclusive call do not appear. Active and inactive are the calls of the source. Unless noted, the call rests on the fitted dose curve; in most records, active means well fitted curve in the direction sought with a large enough effect; inconclusive means small, poorly fitted or top-dose-only effect, or another doubt; inactive means no such curve, though single readings can be large; an effect the other way counts as inactive or inconclusive.

Legend:
[1] = Quantitative High-Throughput drug screen in 47 multiple myeloma cell lines against the NCATS MIPE library collection: VP6_DJ cell viability assay (AID 1919867); further: nearly all actives have a fitted effect of over 40% in size; further: potency means the concentration at half of the fitted maximal effect
How it was run: (§1)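 Readout: median RLU from CellTiter-Glo after 5 min at room temperature. Preceding step was 48 h drug treatment of 500 cells/well at 37 °C, 5% CO2, with DMSO-only and media-only control wells.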

[2] = Quantitative High-Throughput drug screen in 47 multiple myeloma cell lines against the NCATS MIPE library collection: PE2_PLB cell viability assay (AID 1919869); further: nearly all actives have a fitted effect of over 35% in size; further: potency means the concentration at half of the fitted maximal effect
How it was run: as §1

[3] = Quantitative High-Throughput drug screen in 47 multiple myeloma cell lines against the NCATS MIPE library collection: PCM6_Riken cell viability assay (AID 1919870); further: nearly all actives have a fitted effect of over 30% in size; further: potency means the concentration at half of the fitted maximal effect
How it was run: as §1

[4] = Quantitative High-Throughput drug screen in 47 multiple myeloma cell lines against the NCATS MIPE library collection: OPM2_DSMZ cell viability assay (AID 1919872); further: nearly all actives have a fitted effect of over 30% in size; further: potency means the concentration at half of the fitted maximal effect
How it was run: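 Luminescent ATP measurement with CellTiter-Glo gives viability, scaled between DMSO-only wells (100%) and media-only wells (0%). Cells, 500 per well, faced library compounds for 48 hours at 37C.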

[5] = Quantitative High-Throughput drug screen in 47 multiple myeloma cell lines against the NCATS MIPE library collection: KMS28BM_JCRB cell viability assay (AID 1919874); further: nearly all actives have a fitted effect of over 35% in size; further: potency means the concentration at half of the fitted maximal effect
How it was run: as §1

[6] = qHTS drug screen for cell cycle checkpoint inhibitors in PARPi-resistant BRCA-mutant ovarian cancer cell lines. (AID 1963452; calls by dose curve; further: potency means the concentration at half of the fitted maximal effect); conditions: PEO1/OlaR viability, CellTiter-Glo luminescence, 96 h; for Z-AUC: stronger effect = lower value
How it was run: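 PEO1, PEO4 and PEO1/OlaR ovarian cancer cells, 600 per well, exposed 96 h at 37C to a dilution series. Viability read by CellTiter-Glo luminescence, normalized to DMSO and empty wells; activity summarized as Z-AUC.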

[7] = Quantitative High-Throughput drug screen in 47 multiple myeloma cell lines against the NCATS MIPE library collection: RPMI8226_ATCC cell viability assay (AID 1919871); further: nearly all actives have a fitted effect of over 30% in size; further: potency means the concentration at half of the fitted maximal effect
How it was run: as §1

[8] = Quantitative High-Throughput drug screen in 47 multiple myeloma cell lines against the NCATS MIPE library collection: KMS11_JCRBsus cell viability assay (AID 1919873); further: potency means the concentration at half of the fitted maximal effect; nearly all actives have a fitted effect of over 50% in size
How it was run: as §1

[9] = Quantitative High-Throughput drug screen in 47 multiple myeloma cell lines against the NCATS MIPE library collection: UTMC2_PLB cell viability assay (AID 1919868); conditions: CellTiter-Glo ATP luminescence, 48 h; viability (% of DMSO control): at 45.8 µM (top of the series) unless noted; further: potency means the concentration at half of the fitted maximal effect; nearly all actives have a fitted effect of over 55% in size
How it was run: as §1

[10] = qHTS for identification of novel therapeutic agents for treatment of microphthalmiaassociated transcription factor (MiT) renal cell carcinoma (RCC) (AID 1963991; calls by dose curve; further: potency means the concentration at half of the fitted maximal effect); conditions: CellTiter-Glo, 48 h; for z-score: stronger effect = lower value
How it was run: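 Curves over 11 concentrations were fitted to CellTiter-Glo luminescence, scaled between empty wells (0%) and DMSO (100%) viability. Cells were UOK109, UOK124 and UOK145 TFE3-fusion RCC lines at 500/well, exposed 48 hours at 37 C.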

[11] = qHTS profiling for inhibitors of Plasmodium falciparum proliferation (AID 504749);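 further: 0% = DMSO vehicle and full inhibition = artemisinin control; nearly all actives have a fitted effect of over 60% in size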; conditions: P. falciparum in erythrocytes, SYBR Green DNA, 72 h, at 28.7 µM (top of the series)
How it was run: (§2)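 Fluorescence of SYBR Green-bound parasite DNA, read at 485/535 nm, served as the growth measure. Infected erythrocytes were cultured with compound 72 h; artemisinin (0.29 uM) and DMSO wells defined the normalization range.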

[12] = tested on: 3D7; test: as above; conditions: P. falciparum in erythrocytes, SYBR Green DNA, 72 h; series mostly up to 28.7 µM
How it was run: as §2

[13] = tested on: AA1029; test: as above; conditions: P. falciparum in erythrocytes, SYBR Green DNA, 72 h; series mostly up to 28.7 µM
How it was run: as §2

[14] = tested on: AS120; test: as above; conditions: P. falciparum in erythrocytes, SYBR Green DNA, 72 h; series mostly up to 28.7 µM
How it was run: as §2

[15] = tested on: ATS189; test: as above; conditions: P. falciparum in erythrocytes, SYBR Green DNA, 72 h; series mostly up to 28.7 µM
How it was run: as §2

[16] = tested on: ATS95; test: as above; conditions: P. falciparum in erythrocytes, SYBR Green DNA, 72 h; series mostly up to 28.7 µM
How it was run: as §2

[17] = tested on: C2A; test: as above; conditions: P. falciparum in erythrocytes, SYBR Green DNA, 72 h; series mostly up to 28.7 µM
How it was run: as §2

[18] = tested on: CP185; test: as above; conditions: P. falciparum in erythrocytes, SYBR Green DNA, 72 h; series mostly up to 28.7 µM
How it was run: as §2

[19] = tested on: CP191; test: as above; conditions: P. falciparum in erythrocytes, SYBR Green DNA, 72 h; series mostly up to 28.7 µM
How it was run: as §2

[20] = measured here: PEO1 parental Z-AUC
[21] = TFE3-RCC UOK109 viability, measured here: UOK109 Z-AUC
[22] = TFE3-RCC viability, measured here: UOK124 Z-AUC
[23] = TFE3-RCC viability, measured here: UOK145 Z-AUC

CC1(C)CC(=O)c2c(C(F)(F)F)nn(-c3ccc(C(N)=O)c(NC4CCC(OC(=O)CN)CC4)c3)c2C1 (stereo unspecified)
Potency [1]: 0.166 µM (active)
Potency [2]: 0.209 µM (active)
Potency [3]: 0.0743 µM (active)
Potency [4]: 0.296 µM (active)
Potency [5]: 0.187 µM (active)
Z-AUC [6]: -1.29 (inactive)
Z-AUC [6, 20]: -0.877
Z-AUC ([6]; measured here: PEO4 Z-AUC): -0.312

CN(C)CC=CC(=O)Nc1cc2c(Nc3ccc(F)c(Cl)c3)ncnc2cc1O[C@H]1CCOC1
Potency [1]: 0.59 µM (active)
Potency [2]: 2.96 µM (active)
Potency [3]: 1.18 µM (active)
Potency [7]: 16.6 µM (active)
Potency [8]: 6.62 µM (active)
Potency [5]: 11.8 µM (active)

COc1cc2c(cc1-c1c(C)noc1C)ncc1[nH]c(=O)n([C@H](C)c3ccccn3)c12
Potency [1]: 0.833 µM (active)
Potency [2]: 14.8 µM (active)
Potency [3]: 6.62 µM (active)
Potency [7]: 7.43 µM (active)
Potency [5]: 0.332 µM (active)

CC(C)(O)c1cc2nc(-c3cnc(N)nc3)nc(N3CCOCC3)c2s1
Potency [1]: 0.0833 µM (active)
Potency [2]: 0.105 µM (active)
Potency [3]: 0.743 µM (active)
Potency [4]: 0.187 µM (active)
Potency [8]: 0.0187 µM (active)
Potency [5]: 0.0662 µM (active)
Z-AUC [6]: -1.37 (inactive)
Z-AUC [6, 20]: -1.91
Z-AUC ([6]; measured here: PEO4 Z-AUC): -1.8

O=C(Nc1cn[nH]c1-c1nc2ccc(CN3CCOCC3)cc2[nH]1)NC1CC1
Potency [1]: 2.96 µM (active)
Potency [2]: 0.935 µM (active)
Potency [3]: 2.64 µM (active)
Potency [4]: 4.69 µM (active)
Potency [8]: 1.32 µM (active)
Potency [5]: 1.05 µM (active)
Potency [6]: 0.871 µM (active)
Z-AUC [6, 20]: -1.15
Z-AUC ([6]; measured here: PEO4 Z-AUC): -1.9

Cc1cn2c(-c3cn[nH]c3)cnc2c(Nc2ccc(C(=O)N3CCNCC3)cc2F)n1
Potency [1]: 8.33 µM (active)
Potency [2]: 20.9 µM (active)
Potency [3]: 18.7 µM (active)
Potency [4]: 23.5 µM (active)
Potency [5]: 8.33 µM (active)

NC(=O)c1c(OCc2c(F)cc(Br)cc2F)nsc1NC(=O)NCCCCN1CCCC1
Potency [1]: 10.5 µM (active)
Potency [2]: 23.5 µM (active)
Potency [3]: 10.5 µM (active)
Potency [4]: 20.9 µM (active)
Potency [8]: 20.9 µM (active)
Z-AUC [6]: 0.49 (inactive)
Z-AUC [6, 20]: 0.803
Z-AUC ([6]; measured here: PEO4 Z-AUC): 0.754

O=C(Nc1nc2cccc(-c3ccc(CN4CCS(=O)(=O)CC4)cc3)n2n1)C1CC1
Potency [1]: 18.7 µM (active)
Potency [2]: 16.6 µM (active)
Potency [3]: 16.6 µM (active)
Potency [7]: 18.7 µM (active)
Potency [8]: 13.2 µM (active)
Potency [5]: 14.8 µM (active)
Z-AUC [6]: 0.985 (inactive)
Z-AUC [6, 20]: 0.544
Z-AUC ([6]; measured here: PEO4 Z-AUC): 0.638

CNC(=O)c1nn(C)c2c1C(C)(C)Cc1cnc(Nc3ccc(N4CCN(C)CC4)cc3)nc1-2
Potency [1]: 0.743 µM (active)
Potency [2]: 2.64 µM (active)
Potency [3]: 2.09 µM (active)
Potency [4]: 13.2 µM (active)
Potency [8]: 1.05 µM (active)
Potency [5]: 2.96 µM (active)
Potency [6]: 0.549 µM (active)
Z-AUC [6, 20]: -1.22
Z-AUC ([6]; measured here: PEO4 Z-AUC): -1.37

Cc1cc(Nc2cc(CN3CCOCC3)c3nc(C)c(Cc4ccc(Cl)cc4F)n3n2)n[nH]1
Potency [1]: 13.2 µM (active)
Potency [2]: 5.26 µM (active)
Potency [3]: 16.6 µM (active)
Potency [8]: 1.18 µM (active)
Potency [5]: 14.8 µM (active)
Z-AUC [6]: -0.469 (inactive)
Z-AUC [6, 20]: -0.486
Z-AUC ([6]; measured here: PEO4 Z-AUC): -1.95

N#CCNC(=O)c1ccc(-c2ccnc(Nc3ccc(N4CCOCC4)cc3)n2)cc1
Potency [1]: 3.72 µM (active)
Potency [2]: 2.96 µM (active)
Potency [3]: 3.32 µM (active)
Potency [7]: 16.6 µM (active)
Potency [8]: 7.43 µM (active)
Potency [5]: 7.43 µM (active)
Z-AUC [6]: -0.322 (inactive)
Z-AUC [6, 20]: 0.159
Z-AUC ([6]; measured here: PEO4 Z-AUC): 0.613

CN(C1CCc2c(c3ccccc3n2CC(=O)O)C1)S(=O)(=O)c1ccc(F)cc1 (stereo unspecified)
Potency [1]: 0.0743 µM (active)
Potency [2]: inactive
Potency [3]: 3.72 µM (active)
Potency [5]: 0.296 µM (active)

CCCCCN(CCC12CC3CC(CC(C3)C1)C2)C(=O)NCCCc1ccncc1
Potency [9]: 18.7 µM (active)
Potency [7]: 20.9 µM (active)
Potency [4]: inactive
Potency [8]: 16.6 µM (active)
Potency [5]: 8.33 µM (active)
Z-AUC [6]: -0.0878 (inactive)
Z-AUC [6, 20]: 0.162
Z-AUC ([6]; measured here: PEO4 Z-AUC): -0.141

COc1cc(-c2nn(C3CCC(N4CCN(C(C)=O)CC4)CC3)c3ncnc(N)c23)ccc1NC(=O)c1cc2ccccc2n1C (stereo unspecified)
Potency [1]: 6.62 µM (active)
Potency [2]: 2.96 µM (active)
Potency [7]: 18.7 µM (active)
Potency [8]: 4.18 µM (active)
Potency [5]: 3.32 µM (active)
Z-AUC [6]: -1.39 (inactive)
Z-AUC [6, 20]: 0.075
Z-AUC ([6]; measured here: PEO4 Z-AUC): -0.0545

CS(=O)(=O)c1ccc(-c2cnc(N)c(C(=O)Nc3ccccc3)n2)cc1
Potency [1]: inactive
Potency [7]: inactive
Potency [4]: inactive
Potency [5]: inactive
z-score [10, 21]: 0.172
z-score [10, 22]: 0.911
z-score [10, 23]: 0.761

O=C(O)CCCc1c[nH]c2ccccc12
Potency [1]: 26.4 µM (active)
Potency [2]: inactive
Potency [4]: inactive
Potency [5]: inactive
Z-AUC [6]: 0.341 (inactive)
Z-AUC [6, 20]: 0.661
Z-AUC ([6]; measured here: PEO4 Z-AUC): 0.6
z-score [10, 21]: 0.907
z-score [10, 22]: 0.701
z-score [10, 23]: 0.654

COC(=O)Nc1nc2ccc(C(=O)c3ccc(F)cc3)cc2[nH]1
Potency [1]: 0.935 µM (active)
Potency [3]: 0.743 µM (active)
Potency [7]: 1.87 µM (active)
Potency [4]: 0.935 µM (active)
Potency [8]: 0.296 µM (active)
Potency [5]: 0.332 µM (active)
Z-AUC [6]: -0.379 (inactive)
Z-AUC [6, 20]: -1.33
Z-AUC ([6]; measured here: PEO4 Z-AUC): -1.13
Potency ([10]; TFE3-RCC UOK109 viability, active = Z-AUC below -0.8 in all three lines): 1.87 µM (active)
z-score [10, 21]: -1.13
z-score [10, 22]: -1.2
z-score [10, 23]: -0.98

Cc1cn(-c2cc(NC(=O)c3ccc(C)c(Nc4nccc(-c5cccnc5)n4)c3)cc(C(F)(F)F)c2)cn1
Potency [1]: inactive
Potency [3]: inactive
Potency [8]: 5.26 µM (active)
Potency [5]: inactive
Z-AUC [6]: 0.642 (inactive)
Z-AUC [6, 20]: 0.692
Z-AUC ([6]; measured here: PEO4 Z-AUC): 0.0156

CC1(C)O[C@@H]2C[C@@H]3[C@H]4C[C@@H](F)C5=CC(=O)C=C[C@]5(C)[C@@]4(F)[C@@H](O)C[C@]3(C)[C@]2(C(=O)CO)O1
Potency [1]: inactive
Potency [2]: 1.18 µM (active)
Potency [7]: 0.0083 µM (active)
Potency [8]: 0.0042 µM (active)
activity, negative = inhibition ([11]; parasite line A): 4.83% (inactive)
activity, negative = inhibition ([11]; parasite line B): 2.94% (inactive)
Potency [12]: inactive
Potency [13]: inactive
Potency [14]: inactive
Potency [15]: inactive
Potency [16]: inactive
Potency [17]: inactive
Potency [18]: inactive
Potency [19]: inactive
